High-throughput results from PubChem.
This is a sample that favours compounds with a hit; in the whole collection about 12% have one here.
L3MBTL1 block = qHTS Assay for the Inhibitors of L3MBTL1; Lethal(3)malignant brain tumor-like protein 1 (Homo sapiens), Q9Y468; AID 485360, 2010; Potency, µM (titrated, usually from 57.1 µM), for the others: top-dose activity, negative = inhibition, usual class: inhibitors; AlphaScreen L3MBTL1–H3K9me1 peptide binding; 0.66% of 230,000 active; also: % is scaled to controls: 0 for no effect and ±100 for the full control effect; nearly all actives have a fitted effect of over 60% in size
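Displacement of a biotinylated histone H3(1-15) peptide monomethylated at Lys9 (75 nM) from L3MBTL1 (50 nM) was measured by AlphaScreen after a 30 min room-temperature compound incubation; cefsulodin titration served as intraplate control.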
Sfp PPTase inh = qHTS Assay for Inhibitors of Bacillus subtilis Sfp phosphopantetheinyl transferase (PPTase); 4'-phosphopantetheinyl transferase ffp (Bacillus subtilis), Q9F4F7; 3.5% of 310,000 active; Potency, µM, for inactives: largest response in the series, negative = inhibition, hits mostly inhibitors; Biochemical Sfp PPTase activity, qHTS;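 also: the enzyme is Sfp with the accession as filed and its product quenches rhodamine fluorescence; 0% = enzyme reaction without inhibitor and -100% = no enzyme wells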
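Sfp 15 nM + cpd, 15 min RT; start w/ rhodamine-CoA 5 uM, BHQ-2-YbbR 12.5 uM (final); 50 mM Hepes pH 7.6, 10 mM MgCl2, 0.01% NP-40, 0.01% BSA; read 525/598 nm at 0 and 30 min.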
HP1b binding inh = HTS for Inhibitors of HP1-beta Chromodomain Interactions with Methylated Histone Tails. Potency, µM (doses to about 114 µM), for the others: top-dose activity change, negative = inhibition, most hits filed as inhibitors. AlphaScreen HP1-beta / biotin-H3K9me3 peptide binding. 0.56% of 390,000 active. Chromobox protein homolog 1 (Homo sapiens), P83916; also: nearly all actives have a fitted effect of over 70% in size
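HP1-beta protein (50 nM final) preincubated 30 min at room temperature with biotinylated H3(1-18)K9me3 peptide (50 nM) in PBS pH 7.4, 0.01% Tween-20, then compound added for 30 min. AlphaScreen streptavidin donor/nickel chelate acceptor beads (10 ug/mL final), 30 min dark, luminescence read.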
BAZ2B inh = qHTS Assay for Inhibitors of BAZ2B; Potency, µM (series often up to 114 µM), for inactives: top-dose activity change, negative = inhibition, most hits filed as inhibitors; 4.4% of 360,000 active; AlphaScreen BAZ2B-H3K14Ac peptide displacement; Bromodomain adjacent to zinc finger domain protein 2B (Homo sapiens), Q9UIF8; also: % is scaled to controls: 0 for no effect and ±100 for the full control effect; nearly all actives have a fitted effect of over 60% in size
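Protein-peptide AlphaScreen: BAZ2B 50 nM, b-H3K14Ac 50 nM, 1x PBS pH 7.4 + 0.01% Tween-20. Preincubation 30 min RT; cpd 30 min RT (top 110 uM); beads 20 min RT, light-protected.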
JMJD2A Tudor = qHTS Assay for Inhibitors of JMJD2A-Tudor Domain | Lysine-specific demethylase 4A (Homo sapiens), O75164 | Potency, µM (titrated, usually from 114 µM), without a hit: top-dose activity change, negative = inhibition, most hits filed as inhibitors | AlphaScreen JMJD2A-Tudor / H3K4me3 peptide binding | 4.4% of 390,000 active; also: % is scaled to controls: 0 for no effect and ±100 for the full control effect; nearly all actives have a fitted effect of over 50% in size
Target sequence (O75164 whole entry, looked up, the tested form may be a part): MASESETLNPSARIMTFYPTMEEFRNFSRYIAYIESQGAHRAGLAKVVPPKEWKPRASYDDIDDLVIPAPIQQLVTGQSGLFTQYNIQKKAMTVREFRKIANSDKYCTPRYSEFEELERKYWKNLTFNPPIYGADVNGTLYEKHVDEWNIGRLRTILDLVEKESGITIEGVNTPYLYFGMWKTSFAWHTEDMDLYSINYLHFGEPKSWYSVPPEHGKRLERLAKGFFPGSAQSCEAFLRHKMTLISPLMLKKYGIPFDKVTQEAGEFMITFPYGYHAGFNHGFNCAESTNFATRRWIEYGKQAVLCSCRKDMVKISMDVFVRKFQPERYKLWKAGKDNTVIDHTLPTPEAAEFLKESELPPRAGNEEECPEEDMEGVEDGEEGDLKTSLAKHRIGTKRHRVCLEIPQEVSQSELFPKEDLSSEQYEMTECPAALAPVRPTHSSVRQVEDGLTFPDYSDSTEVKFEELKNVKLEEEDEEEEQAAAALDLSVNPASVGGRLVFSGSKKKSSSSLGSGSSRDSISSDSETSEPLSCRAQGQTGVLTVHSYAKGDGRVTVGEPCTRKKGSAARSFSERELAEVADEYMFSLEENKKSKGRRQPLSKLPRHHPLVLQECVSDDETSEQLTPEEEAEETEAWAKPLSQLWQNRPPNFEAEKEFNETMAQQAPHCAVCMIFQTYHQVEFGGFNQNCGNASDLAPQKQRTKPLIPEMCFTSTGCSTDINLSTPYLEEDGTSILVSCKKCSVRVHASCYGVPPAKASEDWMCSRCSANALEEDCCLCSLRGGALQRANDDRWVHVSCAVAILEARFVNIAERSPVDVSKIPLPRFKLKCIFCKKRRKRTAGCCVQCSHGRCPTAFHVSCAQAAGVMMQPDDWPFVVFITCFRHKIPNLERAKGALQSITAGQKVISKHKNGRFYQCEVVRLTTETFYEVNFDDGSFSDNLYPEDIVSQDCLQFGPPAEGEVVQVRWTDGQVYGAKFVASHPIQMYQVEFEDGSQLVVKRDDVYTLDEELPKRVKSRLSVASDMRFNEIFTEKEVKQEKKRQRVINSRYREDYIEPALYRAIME
G9a block = qHTS Assay for Inhibitors of Histone Lysine Methyltransferase G9a; Histone-lysine N-methyltransferase EHMT2 (Homo sapiens), Q96KQ7; G9a H3K9 monomethylation, AlphaScreen, 2 h; Potency, µM (series often up to 102 µM), without a hit: at the top dose activity, negative = inhibition, hits mostly inhibitors; 8.8% of 350,000 active; AID 504332, 2011; also: % is scaled to controls: 0 for no effect and ±100 for the full control effect; nearly all actives have a fitted effect of over 75% in size
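Compounds were preincubated with 20 nM G9a for 15 min, after which biotinylated H3K9 peptide (500 nM) and SAM (20 uM) started a 2 h room-temperature reaction. Monomethylated product was quantified by antibody-based AlphaScreen chemiluminescence.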
An asterisk follows results filed as active; u = inconclusive; x = no result shown; [ ] = remark or other dose. Calls follow the shape of the dose curve; as a rule, active = well fitted curve in the direction sought with a large enough effect; inconclusive = small, poorly fitted or top-dose-only effect, or another doubt; inactive = no such curve, though single readings can be large; an effect the other way counts as inactive or inconclusive. Potency is read from the fitted curve at half-maximal effect.

SMILES	L3MBTL1 block	Sfp PPTase inh	HP1b binding inh	BAZ2B inh	JMJD2A Tudor	G9a block
CC(=O)c1cccc(N=Cc2c(O)c3ccccc3oc2=O)c1	x	-2%	36%	-31%	-17%	-18%
COc1ccc(CC2=CC(=O)c3ccccc3C2=O)cc1	u	25µM*	13µM*	14µM*	25µM*	x
Cc1nnc(NC(=O)CSc2ccc(-c3cccnc3)nn2)s1	x	40µM*	40%	-20%	-13%	u
CC#CCOCC/C=C1/c2ccccc2C(OC)C1C (stereo unspecified)	x	12%	x	x	x	x
CN(C)CCCOc1ccc(Cl)cc1Br	-3%	-14%	u	45µM*	1µM*	30%[0.501 µM]
Cc1ccc(N=c2c([N+](=O)[O-])nn(-c3ccc4c(c3)OCCO4)n2O)c(Cl)c1	-7%	-15%	x	-27%	x	45µM*
COc1cccc(OC)c1OCCCCc1c(C)n[nH]c1C	x	-9%	9%	-34%	-12%	u
CCCCCCCCCCCCCCCCOCCOCCOCCOCCOCCOCCOCCOCCOCCOCCOCCOCCOCCOCCOCCOCCOCCOCCOCCOCCO	x	50µM*	x	x	x	-5%[12.7 µM]
O=C(O)CC(Cn1[nH]nnc1=S)c1ccccc1 (stereo unspecified)	x	40µM*	13%	u	50µM*	8.9µM*
O=C1C(Nc2ccccc2)=C(NS(=O)(=O)c2ccccc2)C(=O)c2ccccc21	-14%	-2%	2%	-13%	-5%	-8%[59 µM]
C/C=C/c1cc(CN2CCN(c3ccccc3)CC2)c(O)c(OC)c1	-27%	0%	-1%	x	u	u
CCn1c(/C=C/Nc2ccccc2)[n+](CC)c2cc(Cl)c(Cl)cc21	3%	u	28%	9%	-18%	u
Cc1ccc(S(=O)(=O)N2CCc3ccccc3C2)cc1	14%	2%	38%	37%	31%	103%
CCCNS(=O)(=O)c1ccc(CCC(=O)N2CCCCC2)cc1	-3%	21%	u	-1%	20µM*	16%[12.7 µM]
COc1ccc(C(=O)Nc2cccc(OC(=O)c3ccc(C)c(C)c3)c2)cc1	6%	12%	50%	-36%	-13%	x
O=C(O)C1CSC2(c3ccc(F)cc3)CCC(=O)N12 (stereo unspecified)	6%	7%	37%	-17%	-8%	56µM*
O=S(=O)(c1ccc(Oc2ccccc2)cc1)N1CCOCC1	x	-3%	31%	1%	7%	-9%[59 µM]
N#CC1=C(S)N(c2ccccc2)C(c2ccco2)NC1=O (stereo unspecified)	u	u	45%	u	-1%	28µM*
CN(C)/N=C/C=C1\CCC/C(=C\c2ccc(F)c(F)c2)C1=O	-23%[11.4 µM]	8.9µM*	u	40µM*	u	u
COc1cc(C)c(Cl)cc1S(=O)(=O)NCc1ccco1	-1%	10%	38%	-27%	-14%	8%[12.7 µM]
O=C(O)/C(=C\c1ccc(Br)cc1)NC(=O)c1cccs1	x	22%	14%	-2%	1%	10%
O=C(Nc1ccc2c(c1)CN(Cc1ccccc1O)CC2)C1CCCO1 (stereo unspecified)	x	-2%	23%	-5%	7%	x
CCOc1cc(C2C(C(N)=O)=C(C)Nc3ncnn32)cc(Br)c1O (stereo unspecified)	x	x	24%[57 µM]	-12%	-12%	-6%[59 µM]
CNc1ccccc1C(C)(C)c1cc(-c2cccc([N+](=O)[O-])c2)no1	u	14%	-22%	u	u	32µM*
COc1cccc(N2CCc3c(C)nc4ccc(Cl)cc4c32)c1	x	-6%	94%	-1%	46%	41%
SMILES	L3MBTL1 block	Sfp PPTase inh	HP1b binding inh	BAZ2B inh	JMJD2A Tudor	G9a block
COc1cccc(NC(=O)C(=O)N/N=C/c2cc(C)n(-c3ccc(Cl)c(Cl)c3)c2C)c1	x	22%	29%	-2%	-5%	7%
O=C(NC1CCCCC1)c1cc2c(cc1Cl)N1CCCCCC1=NS2(=O)=O	4%	x	19%	10%	-2%	50µM*
Cc1cccc(NC(=O)CN2CCCCCC2)c1	x	-23%	50µM*	u	20µM*	14µM*
CCc1ccc(CN(C)CCc2ccccn2)cc1	-5%	u	u	45µM*	4µM*	u
OC(CNCc1ccccc1)Cn1ccc2ccccc21 (stereo unspecified)	-4%	-7%	u	u	22µM*	u
C=CCC(C)(O)C(=O)OCC (stereo unspecified)	x	9%	x	x	x	x
CCCNC(=O)c1ccccc1NC(=O)c1ccccc1SC	4%	-8%	23%	-26%	-14%	25µM*
CN1CCN(S(=O)(=O)c2ccc(NC(=S)NC(=O)C(C)(C)C)cc2)CC1	-8%	-7%	24%	-21%	-13%[11.4 µM]	56µM*
c1csc(-c2cnc3ccccc3n2)c1	29%	2%	31%	32%	18%	36%[59 µM]
CSc1ccccc1C(=O)Nc1ccccc1C(=O)N1CCCC1	-2%	6%	57%	-8%	2%	-2%[59 µM]
CN(C(=S)NC(=O)C1CC1)c1ccc(O)cc1	8%	x	-39%	-2%	89µM*	u
COc1cc(/C=C2\C(=N)N3N=C(S(C)(=O)=O)SC3=NC2=O)ccc1OCCOc1ccc(C)cc1	x	-20%	u	-32%	-19%	u
CCOC(=O)CSc1nc(N)c(C#N)c(-c2ccc(OCC)cc2)c1C#N	9%	-17%	20%	-4%	-10%	45µM*
CC/C=C\C/C=C\C/C=C\C/C=C\C/C=C\C/C=C\CCC(=O)NCCCC(=O)O	x	-14%	x	x	x	x
CCOC(=O)c1cc2c(=O)n3ccccc3nc2n(C(C)C)c1=NC(=O)c1c(-c2ccccc2Cl)noc1C	x	10%	46%	x	5%	0%
CN(CCO)CCC(=O)NC1(C)CS(=O)(=O)CC1S(=O)(=O)O (stereo unspecified)	x	-1%	14%	-13%	-3%	-120%[59 µM]
Cc1ccc(NC2=C(c3ccc(C(F)(F)F)cc3)C(=O)c3ccccc32)cc1C	x	x	0%	56µM*	56µM*	2.8µM*
